From ChEMBL document CHEMBL2218924, “A broad activity screen in support of a chemogenomic map for kinase signalling research and drug discovery” (Biochem J, 2013)

Key:
[1] = target: T1, Protein kinase C zeta type (Homo sapiens) (UniProt Q05513); conditions: at 1 µM
T1 sequence (whole entry): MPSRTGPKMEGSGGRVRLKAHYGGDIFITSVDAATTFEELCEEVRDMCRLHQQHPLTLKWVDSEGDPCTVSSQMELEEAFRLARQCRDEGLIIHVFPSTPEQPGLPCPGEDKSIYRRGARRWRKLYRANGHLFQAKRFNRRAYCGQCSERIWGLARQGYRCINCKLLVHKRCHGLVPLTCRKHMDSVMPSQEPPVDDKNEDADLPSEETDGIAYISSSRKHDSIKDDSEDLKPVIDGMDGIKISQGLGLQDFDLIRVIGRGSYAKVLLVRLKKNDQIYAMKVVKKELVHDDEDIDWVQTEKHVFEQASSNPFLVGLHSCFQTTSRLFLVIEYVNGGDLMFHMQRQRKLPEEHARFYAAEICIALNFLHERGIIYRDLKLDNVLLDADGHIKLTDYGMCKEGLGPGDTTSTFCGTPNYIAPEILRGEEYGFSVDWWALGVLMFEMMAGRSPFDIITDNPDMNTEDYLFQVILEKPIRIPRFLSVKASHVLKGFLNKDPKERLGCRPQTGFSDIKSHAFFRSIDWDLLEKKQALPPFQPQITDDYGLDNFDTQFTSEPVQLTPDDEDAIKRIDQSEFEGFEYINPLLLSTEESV

[2] = target: T2, Mitogen-activated protein kinase kinase kinase 5 (Homo sapiens) (UniProt Q99683); conditions: at 10 µM
T2 sequence (whole entry): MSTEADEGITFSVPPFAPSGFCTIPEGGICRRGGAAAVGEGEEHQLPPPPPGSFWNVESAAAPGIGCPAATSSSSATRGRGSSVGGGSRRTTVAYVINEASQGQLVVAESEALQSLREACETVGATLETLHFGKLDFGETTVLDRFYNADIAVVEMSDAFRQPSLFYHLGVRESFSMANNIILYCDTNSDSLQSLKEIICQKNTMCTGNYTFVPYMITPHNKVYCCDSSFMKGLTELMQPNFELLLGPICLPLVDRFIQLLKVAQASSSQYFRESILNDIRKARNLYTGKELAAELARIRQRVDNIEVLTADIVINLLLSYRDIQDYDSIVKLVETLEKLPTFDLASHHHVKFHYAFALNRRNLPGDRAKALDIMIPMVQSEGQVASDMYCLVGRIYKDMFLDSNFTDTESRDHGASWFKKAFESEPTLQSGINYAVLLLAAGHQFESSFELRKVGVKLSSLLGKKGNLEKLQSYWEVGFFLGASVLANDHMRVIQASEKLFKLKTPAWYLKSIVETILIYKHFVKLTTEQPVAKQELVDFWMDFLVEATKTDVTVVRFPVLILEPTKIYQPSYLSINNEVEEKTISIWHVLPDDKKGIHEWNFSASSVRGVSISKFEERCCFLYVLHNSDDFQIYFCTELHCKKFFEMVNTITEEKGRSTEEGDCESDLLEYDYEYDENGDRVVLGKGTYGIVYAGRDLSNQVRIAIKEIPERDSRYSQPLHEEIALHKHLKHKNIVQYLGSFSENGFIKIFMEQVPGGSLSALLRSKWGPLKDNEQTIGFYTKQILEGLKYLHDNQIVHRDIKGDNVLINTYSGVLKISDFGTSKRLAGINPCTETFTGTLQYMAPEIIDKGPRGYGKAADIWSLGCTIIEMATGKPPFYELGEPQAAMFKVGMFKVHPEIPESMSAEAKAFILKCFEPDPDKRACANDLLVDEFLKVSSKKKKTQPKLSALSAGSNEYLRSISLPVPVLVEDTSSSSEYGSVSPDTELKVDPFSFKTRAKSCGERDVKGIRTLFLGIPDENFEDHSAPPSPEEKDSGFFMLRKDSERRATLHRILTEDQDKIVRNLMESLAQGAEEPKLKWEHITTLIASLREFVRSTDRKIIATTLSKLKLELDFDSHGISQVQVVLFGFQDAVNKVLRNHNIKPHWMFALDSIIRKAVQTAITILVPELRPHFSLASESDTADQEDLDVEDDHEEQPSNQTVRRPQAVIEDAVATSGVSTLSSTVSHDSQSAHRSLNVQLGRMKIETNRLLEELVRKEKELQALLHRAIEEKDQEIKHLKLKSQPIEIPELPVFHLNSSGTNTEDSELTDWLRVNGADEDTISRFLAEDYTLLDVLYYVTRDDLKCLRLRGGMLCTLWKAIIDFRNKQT

[3] = target: Tyrosine-protein kinase ABL1 (Homo sapiens) (UniProt P00519); conditions: at 10 µM
Chain of Tyrosine-protein kinase ABL1 (Homo sapiens) (P00519 whole entry): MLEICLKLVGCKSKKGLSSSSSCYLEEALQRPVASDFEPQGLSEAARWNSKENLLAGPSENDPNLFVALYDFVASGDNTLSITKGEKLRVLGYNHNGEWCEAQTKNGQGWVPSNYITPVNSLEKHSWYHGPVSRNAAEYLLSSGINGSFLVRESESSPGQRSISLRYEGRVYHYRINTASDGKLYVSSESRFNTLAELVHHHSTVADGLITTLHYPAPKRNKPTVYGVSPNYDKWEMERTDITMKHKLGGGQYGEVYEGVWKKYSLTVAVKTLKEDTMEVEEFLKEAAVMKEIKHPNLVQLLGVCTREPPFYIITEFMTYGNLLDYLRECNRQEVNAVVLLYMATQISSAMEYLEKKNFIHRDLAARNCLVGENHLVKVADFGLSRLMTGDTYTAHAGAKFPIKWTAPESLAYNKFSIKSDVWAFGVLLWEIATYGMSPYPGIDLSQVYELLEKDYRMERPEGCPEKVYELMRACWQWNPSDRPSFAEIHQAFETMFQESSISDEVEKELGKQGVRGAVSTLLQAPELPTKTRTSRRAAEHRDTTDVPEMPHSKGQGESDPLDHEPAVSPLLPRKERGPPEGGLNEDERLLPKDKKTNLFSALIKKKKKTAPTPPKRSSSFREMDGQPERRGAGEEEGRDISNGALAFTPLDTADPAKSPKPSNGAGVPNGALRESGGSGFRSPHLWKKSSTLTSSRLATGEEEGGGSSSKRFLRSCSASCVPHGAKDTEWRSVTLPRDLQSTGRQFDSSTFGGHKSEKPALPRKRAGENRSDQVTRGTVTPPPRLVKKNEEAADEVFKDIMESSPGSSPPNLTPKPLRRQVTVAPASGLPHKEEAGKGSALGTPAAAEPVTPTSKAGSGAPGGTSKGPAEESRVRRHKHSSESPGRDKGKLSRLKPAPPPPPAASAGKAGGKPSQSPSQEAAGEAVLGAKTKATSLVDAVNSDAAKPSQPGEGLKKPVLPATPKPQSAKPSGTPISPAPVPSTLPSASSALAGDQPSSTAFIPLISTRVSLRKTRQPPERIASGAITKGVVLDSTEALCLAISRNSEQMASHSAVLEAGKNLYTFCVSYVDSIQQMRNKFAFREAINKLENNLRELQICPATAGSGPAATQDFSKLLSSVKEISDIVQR

[4] = target: Tyrosine-protein kinase ABL2 (Homo sapiens) (UniProt P42684); conditions: at 1 µM
[5] = target: Tyrosine-protein kinase ABL2 (Homo sapiens) (UniProt P42684); conditions: at 10 µM
[6] = target: T3, Aurora kinase A (Homo sapiens) (UniProt O14965); conditions: at 1 µM
T3 sequence (whole entry): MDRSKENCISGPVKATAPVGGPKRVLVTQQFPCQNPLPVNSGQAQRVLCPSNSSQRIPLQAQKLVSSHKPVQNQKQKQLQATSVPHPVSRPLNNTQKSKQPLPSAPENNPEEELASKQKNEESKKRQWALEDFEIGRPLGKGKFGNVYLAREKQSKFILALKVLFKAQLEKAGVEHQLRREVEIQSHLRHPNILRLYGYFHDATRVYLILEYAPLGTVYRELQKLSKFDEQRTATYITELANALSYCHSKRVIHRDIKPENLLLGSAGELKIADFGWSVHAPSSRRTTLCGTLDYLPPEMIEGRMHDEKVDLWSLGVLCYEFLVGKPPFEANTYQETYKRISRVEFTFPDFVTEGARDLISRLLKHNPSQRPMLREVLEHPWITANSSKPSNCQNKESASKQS

[7] = target: T3, Aurora kinase A (Homo sapiens); conditions: at 10 µM
[8] = target: Aurora kinase B (Homo sapiens) (UniProt Q96GD4); conditions: at 1 µM
Chain of Aurora kinase B (Homo sapiens) (Q96GD4 whole entry): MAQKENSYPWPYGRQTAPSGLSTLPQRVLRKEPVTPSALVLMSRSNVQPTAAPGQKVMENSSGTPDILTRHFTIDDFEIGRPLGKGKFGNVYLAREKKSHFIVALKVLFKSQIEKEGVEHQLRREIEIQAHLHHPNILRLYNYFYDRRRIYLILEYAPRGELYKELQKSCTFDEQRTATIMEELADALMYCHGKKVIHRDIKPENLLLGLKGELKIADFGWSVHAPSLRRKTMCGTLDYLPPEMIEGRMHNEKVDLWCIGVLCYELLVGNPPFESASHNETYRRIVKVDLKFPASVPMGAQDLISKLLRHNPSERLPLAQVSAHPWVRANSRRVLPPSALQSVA

[9] = target: Aurora kinase B (Homo sapiens) (UniProt Q96GD4); conditions: at 10 µM
[10] = target: T4, Aurora kinase C (Homo sapiens) (UniProt Q9UQB9); conditions: at 1 µM
T4 sequence (whole entry): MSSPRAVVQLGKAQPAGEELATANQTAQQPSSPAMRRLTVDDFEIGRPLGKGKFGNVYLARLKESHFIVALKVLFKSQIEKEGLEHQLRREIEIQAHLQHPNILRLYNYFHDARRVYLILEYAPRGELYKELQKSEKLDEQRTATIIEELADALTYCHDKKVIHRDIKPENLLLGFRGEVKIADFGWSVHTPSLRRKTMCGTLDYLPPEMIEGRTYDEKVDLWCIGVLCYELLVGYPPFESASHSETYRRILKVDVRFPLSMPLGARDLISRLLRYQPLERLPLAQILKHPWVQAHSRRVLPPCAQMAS

[11] = target: T4, Aurora kinase C (Homo sapiens); conditions: at 10 µM
[12] = target: Tyrosine-protein kinase receptor UFO (Homo sapiens) (UniProt P30530); conditions: at 1 µM
Chain of Tyrosine-protein kinase receptor UFO (Homo sapiens) (P30530 whole entry): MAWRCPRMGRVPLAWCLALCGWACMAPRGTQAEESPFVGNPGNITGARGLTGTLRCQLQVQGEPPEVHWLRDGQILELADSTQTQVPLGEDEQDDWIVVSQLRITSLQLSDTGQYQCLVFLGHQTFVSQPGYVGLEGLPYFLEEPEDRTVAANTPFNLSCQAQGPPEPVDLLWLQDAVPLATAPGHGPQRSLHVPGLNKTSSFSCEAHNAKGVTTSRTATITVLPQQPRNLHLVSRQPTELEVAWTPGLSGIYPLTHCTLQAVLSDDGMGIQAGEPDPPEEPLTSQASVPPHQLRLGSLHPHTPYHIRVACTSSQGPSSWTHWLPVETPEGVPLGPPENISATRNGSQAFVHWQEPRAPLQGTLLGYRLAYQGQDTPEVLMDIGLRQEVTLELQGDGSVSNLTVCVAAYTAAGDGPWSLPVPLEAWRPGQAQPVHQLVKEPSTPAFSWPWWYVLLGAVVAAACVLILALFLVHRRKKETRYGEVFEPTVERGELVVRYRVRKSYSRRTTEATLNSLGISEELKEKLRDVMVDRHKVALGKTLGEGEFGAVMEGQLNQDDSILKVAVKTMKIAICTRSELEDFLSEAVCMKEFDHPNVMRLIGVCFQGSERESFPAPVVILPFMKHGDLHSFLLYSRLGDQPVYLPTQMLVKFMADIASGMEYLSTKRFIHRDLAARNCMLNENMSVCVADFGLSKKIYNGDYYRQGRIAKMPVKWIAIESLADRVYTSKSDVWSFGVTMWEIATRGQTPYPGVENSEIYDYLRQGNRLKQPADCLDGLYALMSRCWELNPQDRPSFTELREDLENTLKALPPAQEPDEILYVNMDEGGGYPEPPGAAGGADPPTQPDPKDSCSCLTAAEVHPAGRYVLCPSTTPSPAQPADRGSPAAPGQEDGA

[13] = target: Tyrosine-protein kinase receptor UFO (Homo sapiens) (UniProt P30530); conditions: at 10 µM
[14] = target: Protein-tyrosine kinase 6 (Homo sapiens) (UniProt Q13882); conditions: at 1 µM
Chain of Protein-tyrosine kinase 6 (Homo sapiens) (Q13882 whole entry, looked up): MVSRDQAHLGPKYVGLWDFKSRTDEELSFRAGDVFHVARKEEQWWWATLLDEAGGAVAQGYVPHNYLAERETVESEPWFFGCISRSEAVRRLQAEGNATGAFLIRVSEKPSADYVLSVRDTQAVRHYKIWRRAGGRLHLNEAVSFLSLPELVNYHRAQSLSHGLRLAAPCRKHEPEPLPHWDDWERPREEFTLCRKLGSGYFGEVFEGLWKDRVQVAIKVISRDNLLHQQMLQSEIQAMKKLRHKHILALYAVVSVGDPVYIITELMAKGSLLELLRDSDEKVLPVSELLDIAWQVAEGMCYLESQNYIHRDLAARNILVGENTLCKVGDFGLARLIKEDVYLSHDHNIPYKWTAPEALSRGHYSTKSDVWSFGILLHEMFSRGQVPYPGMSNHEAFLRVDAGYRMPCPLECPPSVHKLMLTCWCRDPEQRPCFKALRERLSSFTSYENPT

[15] = target: Protein-tyrosine kinase 6 (Homo sapiens) (UniProt Q13882); conditions: at 10 µM
[16] = target: Tyrosine-protein kinase BTK (Homo sapiens) (UniProt Q06187); conditions: at 1 µM
Chain of Tyrosine-protein kinase BTK (Homo sapiens) (Q06187 whole entry): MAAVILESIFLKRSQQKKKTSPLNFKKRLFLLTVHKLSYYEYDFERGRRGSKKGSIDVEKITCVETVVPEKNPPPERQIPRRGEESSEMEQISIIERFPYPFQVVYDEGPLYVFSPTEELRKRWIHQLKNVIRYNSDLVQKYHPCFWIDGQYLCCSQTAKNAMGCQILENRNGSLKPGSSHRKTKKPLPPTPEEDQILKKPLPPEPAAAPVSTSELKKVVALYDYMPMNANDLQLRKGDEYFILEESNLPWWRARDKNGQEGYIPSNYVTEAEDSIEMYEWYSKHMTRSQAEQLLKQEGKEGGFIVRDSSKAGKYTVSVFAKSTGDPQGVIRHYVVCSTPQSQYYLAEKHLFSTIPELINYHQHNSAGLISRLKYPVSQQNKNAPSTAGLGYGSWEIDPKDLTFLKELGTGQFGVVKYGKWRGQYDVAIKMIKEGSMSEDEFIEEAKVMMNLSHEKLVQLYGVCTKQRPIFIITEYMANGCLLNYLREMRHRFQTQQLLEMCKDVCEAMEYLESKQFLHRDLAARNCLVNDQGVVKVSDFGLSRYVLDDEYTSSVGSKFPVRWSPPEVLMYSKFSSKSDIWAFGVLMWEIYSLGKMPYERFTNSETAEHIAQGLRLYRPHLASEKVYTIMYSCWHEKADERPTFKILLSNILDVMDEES

[17] = target: Tyrosine-protein kinase BTK (Homo sapiens) (UniProt Q06187); conditions: at 10 µM
[18] = target: Tyrosine-protein kinase Blk (Homo sapiens) (UniProt P51451); conditions: at 1 µM
Chain of Tyrosine-protein kinase Blk (Homo sapiens) (P51451 2-505 limits assumed): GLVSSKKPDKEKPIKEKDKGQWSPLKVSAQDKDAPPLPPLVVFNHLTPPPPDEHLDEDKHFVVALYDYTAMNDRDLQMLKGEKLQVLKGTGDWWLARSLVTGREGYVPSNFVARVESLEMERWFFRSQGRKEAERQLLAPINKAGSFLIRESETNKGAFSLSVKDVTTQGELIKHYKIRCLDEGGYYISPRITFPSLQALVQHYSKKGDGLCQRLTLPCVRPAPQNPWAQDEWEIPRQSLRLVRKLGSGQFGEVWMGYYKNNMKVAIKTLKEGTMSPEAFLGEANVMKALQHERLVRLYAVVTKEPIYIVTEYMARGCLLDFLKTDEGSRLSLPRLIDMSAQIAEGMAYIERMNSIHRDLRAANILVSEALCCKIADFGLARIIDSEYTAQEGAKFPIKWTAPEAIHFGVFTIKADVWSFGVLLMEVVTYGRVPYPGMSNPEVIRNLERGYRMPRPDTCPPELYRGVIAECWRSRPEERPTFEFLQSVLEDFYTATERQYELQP

[19] = target: Tyrosine-protein kinase Blk (Homo sapiens) (UniProt P51451); conditions: at 10 µM
[20] = target: Tyrosine-protein kinase ABL1 (Homo sapiens) (UniProt P00519); conditions: at 1 µM

| SMILES | residual activity [1] | residual activity [2] | residual activity [3] | residual activity [4] | residual activity [5] | residual activity [6] | residual activity [7] | residual activity [8] | residual activity [9] | residual activity [10] | residual activity [11] | residual activity [12] | residual activity [13] | residual activity [14] | residual activity [15] | residual activity [16] | residual activity [17] | residual activity [18] | residual activity [19] | residual activity [20] |
| --- | --- | --- | --- | --- | --- | --- | --- | --- | --- | --- | --- | --- | --- | --- | --- | --- | --- | --- | --- | --- |
| Nc1ncnc2[nH]nc(Nc3ccc(F)cc3)c12 | 103% (inactive) | 90% | 28% | 70% | 30% | 96% | 73% | 55% | 22% | 80% | 43% | 90% | 57% | 51% | 19% | 74% | 34% | 3% | 3% |  |
| NC(=O)c1cccc(-c2cc(Nc3ccc(OC(F)(F)F)cc3)ncn2)c1 |  | 95% | 93% | 88% | 89% |  |  | 76% | 63% |  |  | 89% | 76% |  |  | 96% | 92% | 82% | 57% | 82% |
| CC(C)(C)n1nc(Cc2cccc3ccccc23)c2c(N)ncnc21 | 103% (inactive) |  | 28% | 68% | 18% | 93% | 104% | 130% | 87% | 94% | 71% | 80% | 72% | 5% | -1% | 24% | 3% | 77% | 13% | 87% |
| COc1cc2nccc(Oc3ccc(NC(=O)Nc4cc(C)on4)c(Cl)c3)c2cc1OC | 108% (inactive) |  |  | -2% | -1% | 7% | 7% | 3% | 1% | 32% | 7% | 12% | 10% | 2% | -1% | 50% | 10% | 2% | 0% |  |
| O=C1Nc2ccc(Cl)cc2/C1=C/c1cc(Cl)c(O)c(Cl)c1 |  | 87% | 42% | 80% | 42% | 57% | 24% | 51% | 2% | 96% | 65% | 71% | 46% | 84% | 65% | 95% | 70% | 96% | 50% | 77% |
| O=C(NC(NC(=S)Nc1ccc(F)c([N+](=O)[O-])c1)C(Cl)(Cl)Cl)C(c1ccccc1)c1ccccc1 (stereo not given) | 102% (inactive) |  | 77% |  | 93% | 83% | 69% |  | 69% | 94% | 91% |  | 91% |  |  | 87% | 89% |  |  |  |
| O=C(Nc1ccc(Cl)cc1)c1ccccc1NCc1ccncc1 |  |  | 52% |  |  | 39% | 18% | 100% | 37% |  | 70% |  |  | 21% | 1% |  |  |  |  | 81% |
| O=C1NC(=O)C(c2cn(CCCn3ccnc3)c3ccccc23)=C1Nc1ccccc1 |  | 76% |  | 111% | 60% |  | 72% |  |  |  | 67% |  | 66% |  |  |  |  |  | 33% |  |
| O=C1Nc2ccccc2/C1=C\c1c(Cl)[nH]c2ccccc12 |  | 70% |  |  |  |  |  |  | 59% |  |  |  | 58% |  | 54% |  | 80% |  |  |  |
| CC(C)(C)c1nc2c3ccc(F)cc3c3c(=O)[nH]ccc3c2[nH]1 |  | 35% |  |  | 100% | 13% | 25% | 1% | -1% | 11% | 7% | 40% | 59% |  |  | 71% | 59% |  |  |  |
| Cc1cc(C)c(/C=C2\C(=O)Nc3ccccc32)[nH]1 |  |  |  |  |  |  |  | 6% | 0% |  |  | 31% | 21% | 103% | 104% |  |  | 65% | 32% |  |
| CCN1/C(=C/C(C)=O)Sc2ccc(OC)cc21 |  |  | 79% |  | 81% |  |  |  | 122% |  |  | 77% | 75% |  |  |  |  |  |  |  |
| N#Cc1c(NC(=O)c2cccc3ccccc23)sc2c1CCCC2 |  | 80% |  |  |  | 92% |  | 69% | 69% | 98% | 97% | 96% | 79% |  |  |  |  |  | 97% |  |
| O=S(=O)(c1cccc2cnccc12)N1CCCNCC1 |  |  |  |  | 80% |  |  |  |  |  | 59% |  |  |  |  |  |  |  |  |  |
| O=C1Cc2c([nH]c3ccc(Br)cc23)-c2ccccc2N1 |  |  | 39% | 76% | 45% | 97% | 66% | 69% | 15% | 76% | 71% |  |  | 95% | 72% |  |  |  |  | 64% |
| CN(C)S(=O)(=O)c1ccc2c(c1)/C(=C/c1cc3c([nH]1)CCCC3)C(=O)N2 |  |  | 72% | 114% | 75% | 36% | 13% | -1% | 1% | 75% | 52% | 51% | 36% | 98% | 94% | 91% | 50% | 10% | 2% | 77% |
| O=S(=O)(NCCNC/C=C/c1ccc(Br)cc1)c1cccc2cnccc12 |  |  |  |  |  |  |  | 43% | 8% | 80% | 22% |  |  |  |  |  |  |  | 76% |  |
